Source: the supplement of paper PMC3334620
The full ranking holds about 33,000 sequences; the median of “E-score (-0.5 to 0.5)” is about -0.053, and the highest 2% start at about 0.37. The full list was thinned out, with the highest values kept by preference.

Target: Hap1 (UniProt P0CE41)
Test: PBM E-score (8-mer binding enrichment) (E-score (-0.5 to 0.5)); higher = stronger / more preferred TF binding
Conditions: protein concentration: 200 nM; construct: GST-DNA-binding domain
Protocol: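 Universal 'all 10-mer' protein binding microarrays (Agilent AMADID 015681) probed with GST-tagged S. cerevisiae TFs (full-length or DBD) made by in vitro transcription/translation (PURExpress), about 100-200 nM. Bound TF was detected with fluorescent anti-GST. Each ungapped 8-mer (which stands for itself and its reverse complement) is scored by the PBM enrichment score (E-score), a modified Wilcoxon-Mann-Whitney statistic from -0.5 to +0.5, computed with the Universal PBM Analysis Suite. Scale: above 0.35 generally sequence-specific binding.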

Sequence of UniProt P0CE41 (P0CE41 whole entry): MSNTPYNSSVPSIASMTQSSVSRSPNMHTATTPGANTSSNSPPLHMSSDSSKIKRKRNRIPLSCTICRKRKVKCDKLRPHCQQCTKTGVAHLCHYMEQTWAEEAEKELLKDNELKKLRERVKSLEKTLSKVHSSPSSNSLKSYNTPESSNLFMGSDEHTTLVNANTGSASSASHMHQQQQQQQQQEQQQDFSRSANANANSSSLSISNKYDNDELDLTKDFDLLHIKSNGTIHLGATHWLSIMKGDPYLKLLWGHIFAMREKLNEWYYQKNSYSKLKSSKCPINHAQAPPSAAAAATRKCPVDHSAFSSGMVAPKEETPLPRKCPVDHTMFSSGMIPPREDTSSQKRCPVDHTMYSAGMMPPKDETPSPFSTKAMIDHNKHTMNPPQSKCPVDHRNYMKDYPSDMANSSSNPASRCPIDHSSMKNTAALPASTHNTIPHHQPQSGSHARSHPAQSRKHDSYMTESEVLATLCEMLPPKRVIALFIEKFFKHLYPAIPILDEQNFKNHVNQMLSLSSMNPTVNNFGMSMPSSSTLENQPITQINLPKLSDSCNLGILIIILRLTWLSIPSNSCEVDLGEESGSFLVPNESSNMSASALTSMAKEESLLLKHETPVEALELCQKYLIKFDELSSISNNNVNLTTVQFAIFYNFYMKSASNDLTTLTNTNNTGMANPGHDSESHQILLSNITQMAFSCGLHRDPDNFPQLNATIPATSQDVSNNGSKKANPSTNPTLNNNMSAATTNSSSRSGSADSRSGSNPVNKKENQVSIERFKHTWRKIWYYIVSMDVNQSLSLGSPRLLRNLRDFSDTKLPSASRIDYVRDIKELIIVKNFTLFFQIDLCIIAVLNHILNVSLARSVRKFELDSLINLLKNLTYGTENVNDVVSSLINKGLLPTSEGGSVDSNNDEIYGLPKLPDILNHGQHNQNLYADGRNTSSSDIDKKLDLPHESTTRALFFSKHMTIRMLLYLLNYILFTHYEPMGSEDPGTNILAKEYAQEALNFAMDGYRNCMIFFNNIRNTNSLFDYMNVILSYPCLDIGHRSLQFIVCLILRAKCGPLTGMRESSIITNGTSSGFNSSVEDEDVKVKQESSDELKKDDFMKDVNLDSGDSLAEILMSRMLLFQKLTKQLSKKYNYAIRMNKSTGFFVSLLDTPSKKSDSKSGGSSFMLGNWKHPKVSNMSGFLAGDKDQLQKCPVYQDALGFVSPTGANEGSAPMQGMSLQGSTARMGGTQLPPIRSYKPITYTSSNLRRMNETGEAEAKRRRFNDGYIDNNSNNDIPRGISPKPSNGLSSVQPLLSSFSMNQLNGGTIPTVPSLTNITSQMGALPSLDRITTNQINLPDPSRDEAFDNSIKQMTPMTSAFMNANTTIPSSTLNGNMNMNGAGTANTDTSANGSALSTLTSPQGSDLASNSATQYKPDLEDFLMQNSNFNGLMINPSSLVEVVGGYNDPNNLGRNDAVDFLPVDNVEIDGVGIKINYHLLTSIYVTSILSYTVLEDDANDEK

Row | Sequence | PBM E-score
1 | AGTCCTAT | -0.0943
2 | CGCGGGAG | 0.0987
3 | ATACCGGC | 0.398
4 | CCAGTGCG | 0.0478
5 | TCCGAACA | 0.381
6 | ACGGAATC | 0.28
7 | GGGGTATA | 0.103
8 | CCAAGGAA | -0.0481
9 | CGCAGGGC | -0.0256
10 | CGGCTTAA | 0.391
11 | GAGGCCAA | -0.0324
12 | ATGCGGAG | 0.222
13 | CGAGGCAC | 0.0885
14 | AACGATAG | 0.118
15 | CTGCCGGA | 0.286
16 | AGCCCGCC | 0.184
17 | GAATCGGA | 0.366
18 | CGCAGCAA | -0.197
19 | ACCGATGA | 0.223
20 | CCACCTGC | -0.121
21 | AAAGCGGG | -0.0186
22 | ACAGGTTC | -0.216

Row | Sequence | PBM E-score
23 | CCCGACAA | 0.311
24 | CGGTTTCA | 0.263
25 | AGGGAATG | -0.197
26 | CAGTGTGC | -0.139
27 | ACCGATTA | 0.335
28 | CAAGCTCC | 0.00322
29 | AGATAGCC | 0.0418
30 | CCGGTATA | 0.425
31 | CCGCTATA | 0.27
32 | CGGATGGA | 0.238
33 | AGCGGACC | 0.257
34 | CAACGGGC | 0.153
35 | CGGGCATA | 0.386
36 | AGGCAAAG | -0.246
37 | ATACCCGC | 0.253
38 | GCGGCAAC | 0.00981
39 | AATGCCGA | 0.405
40 | ATTTTCGA | -0.0541
41 | GGAGATAC | 0.438
42 | AGCCGGCT | 0.25
43 | GGGTCCAA | 0.15
44 | GAGGGGAA | 0.148

Row | Sequence | PBM E-score
45 | ACGGAGAG | 0.284
46 | GAAGTGGC | -0.0295
47 | CCTAGTTC | -0.00076
48 | AATATCCG | 0.414
49 | CACTCCGG | 0.302
50 | CGGACGTC | 0.258
51 | AGATCGGG | 0.153
52 | CGGACCCG | 0.387
53 | AAAGTCCA | -0.0824
54 | GGACCTAA | 0.371
55 | CAGGTATG | -0.00123
56 | CTCCGGAC | 0.454
57 | ATCCCCCC | -0.00218
58 | AATGGTGT | -0.0527
59 | ACCGAAGA | 0.207
60 | GGGTGATA | 0.167
61 | CAGGAAAA | -0.0124
62 | GCCTTAAC | -0.0709
63 | AGGAATGC | -0.253
64 | CAACTGTA | -0.234
65 | CCGGATAA | 0.435
66 | AAGTCCAT | -0.00211

Row | Sequence | PBM E-score
67 | TCACGGGA | 0.0121
68 | CCGTCTGA | -0.0177
69 | TTACCGAA | 0.233
70 | CCGCCTCC | 0.0265
71 | GAGGGGTA | 0.0493
72 | CGATAAAA | 0.382
73 | CATCGGAA | 0.297
74 | CAATCGGA | 0.394
75 | AAATGAAT | -0.213
76 | CTCCGAAA | 0.41
77 | CTAACTCC | 0.403
78 | ATCCGGTG | 0.411
79 | ATATCCCG | 0.286
80 | AGACACGC | -0.0363
81 | AAACGTCG | 0.00491
82 | CCCGAAGA | 0.284
83 | GGGGTTTA | 0.266
84 | ATATCCGG | 0.452
85 | AACTCCCA | -0.00143
86 | CCTTCAAG | -0.253
87 | GAATCGAA | -0.142
88 | GCCGAACA | 0.233

Row | Sequence | PBM E-score
89 | TGGAGAAA | -0.0481
90 | ACGCCCGG | 0.377
91 | GGCCGATA | 0.457
92 | AAAGCCGA | 0.426
93 | GATATATA | 0.198
94 | AACCGGAC | 0.369
95 | GACACAAA | 0.132
96 | GCGTCTAA | -0.0983
97 | GCTTGGGA | -0.149
98 | ACTGCGTG | -0.275
99 | ATGCCAGG | -0.127
100 | GTCCACAC | 0.0984
101 | GTACCGGA | 0.393
102 | CAGCAGTA | -0.352
103 | CATGGACA | -0.324
104 | AATATCGA | 0.0281
105 | ACCGGAGT | 0.4
106 | ATTATCCC | 0.0666
107 | GAACACGA | -0.0354
108 | AGGCATTA | -0.08
109 | CATCCCGA | 0.176
110 | GTCACCGA | 0.142
